PubChem BioAssay AID588726 (The Scripps Research Institute Molecular Screening Center, 2011)
Screen size: about 360,000 compounds; about 8,200 (2.3%) were called active. Many of the other results were omitted from the sample, so actives are more common in it than they were. Values without a mark were called inactive. Cut-off read from the data, not from the text of the source: active = inhibition above about 27%; inactive = the rest.

Each compound was assayed against Fructose-bisphosphate aldolase (Mycobacterium tuberculosis (strain ATCC 25618 / H37Rv)) (UniProt P9WQA3) (assay: Mtb FBA enzyme inhibitors, primary screen, biochemical, fluorescence, strain H37Rv (AID 588726;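 note: 0% = vehicle and 100% = reference inhibitor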)). Conditions: purified M. tuberculosis FBA, fluorescence read-out, at 1 µM, hits give high values.
Chain of Fructose-bisphosphate aldolase (Mycobacterium tuberculosis (strain ATCC 25618 / H37Rv)) (P9WQA3 whole entry, looked up): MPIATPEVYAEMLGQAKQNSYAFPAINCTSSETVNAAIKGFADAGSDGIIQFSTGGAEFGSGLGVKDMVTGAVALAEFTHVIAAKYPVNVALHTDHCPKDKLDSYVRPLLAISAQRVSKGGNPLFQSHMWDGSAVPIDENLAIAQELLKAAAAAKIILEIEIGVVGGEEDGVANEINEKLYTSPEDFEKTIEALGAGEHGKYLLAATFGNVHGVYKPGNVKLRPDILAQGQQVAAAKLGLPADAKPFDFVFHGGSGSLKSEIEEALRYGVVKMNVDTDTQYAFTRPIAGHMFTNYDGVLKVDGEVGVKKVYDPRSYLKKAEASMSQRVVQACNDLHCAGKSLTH

SMILES | inhibition
C=CCn1c(COc2ccc(F)cc2)nnc1SCC(=O)Nc1cccc(S(N)(=O)=O)c1 | 0.32%
COC(=O)C1=CO[C@@H](O[C@@H]2O[C@H](CO)[C@@H](O)[C@H](O)[C@H]2O)C2C1C[C@H](O)[C@@H]2C (some centres undefined) | -0.2%
COc1ccc(-c2cc(=O)oc3cc(OCC(=O)N[C@@H](Cc4c[nH]c5ccccc45)C(=O)O)ccc23)cc1 | 6.63%
CCC(=O)c1ccc(OCC(=O)OCC(=O)N2CCc3ccccc3C2)cc1 | 6.24%
COc1ccc(-c2coc3c(C(=O)NC(C)C)cccc23)c(C)c1 | -2.36%
CCO[C@@H]1OC(C(=O)NC2CC2)=C[C@H](C)[C@H]1CCCO | -0.48%
CN(C)C(=O)N1CCNCC1 | 2.64%
CC(=O)N1N=C(c2ccccc2)OC1c1cccnc1 (centres undefined) | -0.2%
CCOC(=O)N1CCN(CC(=O)Nc2ccc(F)cc2)CC1 | -0.85%
CN(CCNC(=O)c1cc2c(-c3ccccc3F)nn(C)c2s1)C1CCCCC1 | 73.3% (active)
C=CCOc1cccc(C2NC(=O)c3ccccc3O2)c1 (centres undefined) | 5.49%
CCCCCn1c(=O)[nH]c2cc(C(=O)NCCCN3CCCCC3C)ccc2c1=O (centres undefined) | 114% (active)
C[n+]1ccc(C(=O)NCc2ccccc2)cc1 | 3.53%
Cc1cc(C(=O)OC(C)C(=O)Nc2cccc(S(=O)(=O)N3CCOCC3)c2)c(C)o1 (centres undefined) | -3.62%
N#Cc1c(C(F)(F)F)cc(-c2cccs2)nc1N1CCCCC1 | 11%
C/C(=N/NC(=O)CN1CCN(S(=O)(=O)c2ccc(Br)cc2)CC1)c1ccncc1 | -1.72%
CC1(C)OC(=O)C(=CNC(CO)C(=O)O)C(=O)O1 (centres undefined) | -1.2%
CCCC(O)(c1ccccc1)C(c1ccccc1)c1ccccn1 (centres undefined) | -3.41%
CC(=O)c1cccc(NC(=O)C2CCCN(S(=O)(=O)c3cccc4nonc34)C2)c1 (centres undefined) | 5.88%
Cc1ccc(N2C(=O)CC(N3CCSCC3)C2=O)c(C)c1 (centres undefined) | 3.11%
O=C(CSc1ncn[nH]1)Nc1nc2c(F)c(F)c(F)cc2s1 | 0.81%
Cc1ccc2[nH]c3c(=O)n(Cc4ccccn4)cnc3c2c1 | 29.9% (active)
Cc1ccc2nc(-c3ccccc3)c(CC3CCCCC3)n2c1 | 3.26%
c1ccc(Cc2c(-c3ccco3)nc3c4ccccc4ccn23)cc1 | 33.2% (active)
NC(=S)NN=Cc1ccc(OC(=O)COc2cc(Cl)c(Cl)cc2Cl)cn1 | 4.26%

SMILES | inhibition
CCCCN(CCCC)CCC(O)c1cc2c(Cl)cc(Cl)cc2c2cc(C(F)(F)F)ccc12 (centres undefined) | -0.59%
CC(C)(C)NC(=O)c1cc(NC(=O)c2ccco2)cc(NC(=O)c2ccco2)c1 | 1.27%
Cc1ccc(S(=O)Cc2ccc(C(=O)N3CCN(C4CCCCC4)CC3)o2)cc1 (centres undefined) | 1.16%
CC(=O)NC(NC(=S)Nc1c(C)n(C)n(-c2ccccc2)c1=O)C(Cl)(Cl)Cl (centres undefined) | 4.91%
CC1(C)C(=O)C2(CCCCC2)C(=O)OC1c1cccs1 (centres undefined) | -0.98%
O=C(c1ccccc1Cl)N(Cc1ccccc1F)N1C(=O)CCCC1=O | -2.23%
Cc1cc(NC(=O)C(C)SCC(=O)Nc2cccc(S(=O)(=O)N3CCCCCC3)c2)no1 (centres undefined) | 2.17%
CC(C)(C)C(=O)NC1CC2CCCC(C1)N2C(=O)Nc1ccccc1F (centres undefined) | -0.96%
CC(Sc1nnc(-c2ccccc2F)n1C1CC1)C(N)=O (centres undefined) | -0.8%
Cc1cc(OCc2cc(C(=O)O)oc2C)c2c3c(c(=O)oc2c1)CCCC3 | 107% (active)
Cc1noc(C)c1S(=O)(=O)N(C)C[C@H]1Oc2c(NC(=O)Nc3ccc4c(c3)OCO4)cccc2C(=O)N([C@H](C)CO)C[C@@H]1C | -0.42%
O=C(Nc1cccc2ccccc12)NC1CC1 | 9.02%
COc1ccc(NC(=O)C2C3C=CC(C3)C2C(=O)NCc2ccccn2)c(OC)c1 (centres undefined) | 3.99%
CN(C)CCCNC(=O)c1ccc2[nH]c3ccccc3c2c1 | 34.9% (active)
Clc1ccc2c(c1)C1=C(C(c3ccncc3)O2)C(c2ccc(Br)cc2)n2ncnc2N1 (centres undefined) | 1.95%
CN1CCC[C@@H]1CCO[C@](C)(c1ccccc1)c1ccc(Cl)cc1 | -4.31%
CSCC(=O)N1CCCC(C(=O)c2cc(F)ccc2F)C1 (centres undefined) | -1.12%
COc1ccc(CCNC(=O)CCCCCNC(=O)N2CCn3c2nc2ccccc23)cc1OC | -0.38%
C=CCn1c(N)c(S(=O)(=O)c2cccs2)c2nc3ccccc3nc21 | 163% (active)
COc1cccc(C(=O)Nc2ccc3nc4n(c(=O)c3c2)CCCCC4)c1 | 0.68%
Cc1csc(/N=C/N(C)C)c1C#N | -1.13%
OC[C@@H]1CN(Cc2cccs2)C[C@H](n2cnc3c(NC4CCCC4)ncnc32)O1 | -0.13%
O=C(CCCN1C(=O)CSc2ncccc21)N1CCN(c2cccc(C(F)(F)F)c2)CC1 | 3.32%
CN(C)Cc1c(O)ccc2occ(C(O)c3ccccc3)c12 (centres undefined) | 6.31%
CCCc1cc(=O)[nH]c(SCC(=O)Nc2ccc(S(=O)(=O)N3CCCC3)cc2)n1 | 1.25%

SMILES | inhibition
COc1ccc(C2CC(c3cccs3)=Nc3ccccc3S2)cc1OC (centres undefined) | 6.74%
COc1ccc(C(=O)N2CCCN(C)CC2)c(OC)c1 | 1.38%
COC(=O)C(NS(=O)(=O)c1ccc(F)cc1)c1ccccc1 (centres undefined) | 1.52%
O=C(Oc1ccccc1)Oc1ccc2c(c1)oc(=O)c1ccccc12 | 8.31%
COc1ccc2c(c1)NP(=S)(c1ccccc1)N2 (centres undefined) | 18.1%
COc1ccc(Nc2oc(-c3ccccc3Cl)nc2C#N)cc1 | 14.5%
COc1ccc(OCCNC(=O)c2cc(C3CC3)nc3c2cnn3C(C)C)cc1 | 7.43%
Cc1nnc(NC(=O)CSc2nccn2-c2cccc(C)c2C)s1 | 1.13%
CCC(C)N(C(=O)COC(=O)C1C(C(=O)OC)=C(C)NC(C)=C1C(=O)OC)C1CCS(=O)(=O)C1 (centres undefined) | 74.9% (active)
Cc1ccn2c(c1)nc(=O)c1cc(S(=O)(=O)N3CCC(C)CC3)ccc12 | 29.3% (active)
C[C@H](O)[C@@H]1C(=O)N2CCc3c([nH]c4ccccc34)[C@@H]2C[C@@H]1N(C)C(=O)Nc1ccc(F)cc1 | 55.9% (active)
COc1ccccc1CNC(=O)Cn1c(=O)oc2cc(Cl)ccc21 | -1.01%
C/C(=N\NC(=S)NC(C)C)c1ccc(C(C)(C)C)cc1 | 2.12%
CCOc1ccccc1C(=O)NC1CC2CCCC(C1)N2Cc1ccccc1 (centres undefined) | -3.49%
COc1ccccc1C(=O)COC(=O)CNS(=O)(=O)c1ccc(NC(C)=O)cc1 | 0.46%
Cc1ccnc(NS(=O)(=O)c2ccc(NC(=O)c3oc4ccc(F)cc4c3C)cc2)n1 | 1.55%
CC1CCCC(NC(=O)c2cc(-c3ccncc3)nc3ccccc23)C1C (centres undefined) | 4%
OCC(O)CN(c1ccccc1)c1ccccc1 (centres undefined) | 5.53%
FC(F)Oc1ccccc1C1CC(c2ccc(Br)s2)Nc2ncnn21 (centres undefined) | 1.95%
COCCn1c(SCC(=O)N2CCCCCC2)nc2c(c1=O)SCC2 | -1.33%
CC1(Cc2cccc(C#N)c2)C(=O)Nc2ccc(-c3cccc(C(F)(F)F)c3)cc21 (centres undefined) | -1.35%
CCC(C)N(C(=O)COC(=O)c1nc(Cl)ccc1Cl)C1CCS(=O)(=O)C1 (centres undefined) | 0.03%
O=C(COc1cc(Cl)c(Cl)cc1Cl)NC(=O)NC1CCCC1 | 5.04%
COc1ccccc1CN1CC(C(=O)NCCc2cn[nH]c2)CCC1=O (centres undefined) | 3.36%
COc1cc(C2OC(c3cc(OC)c(OC)c(OC)c3)C(C)C2C)cc(OC)c1OC (centres undefined) | -1.3%

SMILES | inhibition
O=C1CCC(=O)N1CCOP1(=O)COc2ccccc2OC1 | 3.44%
O=C(NC1CCN(Cc2ccccc2)CC1)c1cc(Br)c(Br)[nH]1 | 40% (active)
Cc1nn(Cc2ccccc2)c(C)c1C(=O)NCCCN1CCCC1=O | -1.19%
COc1cc(OC)cc(C(=O)N[C@H](C(=O)Nc2nc3ccccc3[nH]2)C(C)C)c1 | -0.55%
CCC12CN3CC(CC)(CN(C1)C31C(=O)N(C)c3ccc(C)cc31)C2=O (centres undefined) | -4.48%
Cc1ccc(OCC(=O)NC(C)c2ccccc2)c([N+](=O)[O-])n1 (centres undefined) | -3.72%
Cc1ccsc1C(=O)N[C@@H](C)c1nnc2ccccn12 | 51.8% (active)
COc1ccc(Br)c2c1C(=O)CC2 | 2.69%
COc1cccc(CCNC(=O)COc2cccc3c2OC(C)(C)C3)c1 | -1.69%
CCOCCc1c(O)nc(SCC(=O)NCc2ccco2)[nH]c1=O | 2.42%
COc1cc2nc(N3CCN(C(=O)[C@@H]4CCCO4)CC3)nc(N)c2cc1OC | 95.4% (active)
CCOC(=O)C1CCN(C(=O)C2CCCN(S(=O)(=O)c3ccc(OC)c(Cl)c3)C2)CC1 (centres undefined) | 13.8%
CC(=O)c1cccc(-n2nnnc2SCC(=O)NNC(=O)C2CCCCC2)c1 | 3.69%
CCC(C)(C(=O)NC1CCCC1)N(C(=O)CNC(C)=O)c1ccc(C)cc1 (centres undefined) | 1.41%
Cc1ccc(Cc2c(-c3ccco3)nc3ccc(Cl)cn23)cc1 | 6.29%
COc1ccc(-c2cn3ccc(C)cc3n2)cc1 | 70.2% (active)
S=C(NC1CCCCC1)NN1CCOCC1 | -5.42%
CCN(C(=O)CSc1ncnc2c1cnn2-c1ccccc1)C1CCS(=O)(=O)C1 (centres undefined) | 32.7% (active)
O=c1[nH]c(CN2CCOCC2)nc2scc(-c3ccccc3)c12 | -0.65%
CCc1ccc(C(=O)NN=C2CCCCCC2)s1 | 2.93%
COc1ccc(C2CC(c3ccc(Cl)cc3Cl)Nc3nc(N)nn32)cc1OC (centres undefined) | 0.41%
Cc1cc(Cl)c2oc(C(=O)N(C)C(C)c3ccccn3)c(C)c2c1 (centres undefined) | 5.49%
CCOC(=O)c1c(-c2ccccc2)oc2ccc(OCC(N)=O)cc12 | 72.7% (active)
O=c1cc(-c2ccccc2)[nH]c2cc(F)ccc12 | 5.51%
